Reference: PubChem BioAssay (EPA / NIEHS)
Active and inactive are the calls of the source. How the source made its calls: active means hit-call score of the fitted dose curve at least 0.9, where 1 is the maximum; inactive means score below 0.9.

Each compound was assayed on X-box binding protein 1 (XBP1), XBP1 (gene 7494) (assay: LTEA_HepaRG_XBP1: Life Technologies and Expression Analysis (LTEA) Assay for X-box binding protein 1 (XBP1) using HepaRG (AID 2283540)). Conditions: mRNA level, 48 h; actives raise or lower the signal.
Description: LTEA_HepaRG is a cell based, multiplexed-readout assay that uses HepaRG, a human liver cell line, with measurements taken at 48 hours after chemical dosing on a 96-well plate.LTEA_HepaRG_XBP1 is one of 102 assay component(s) measured in the LTEA HepaRG cell culture assay. It is a marker of Diseases associated with XBP1 including Major Affective Disorder 7 and Bipolar Disorder.Data from the assay component LTEA_HepaRG_XBP1 was analyzed into 1 endpoint. This assay endpoint, LTEA_HepaRG_XBP1, was analyzed with bidirectional fitting relative to DMSO as the negative control and baseline of activity. Using a type of inducible reporter, measures of mRNA induction for gain or loss-of-signal activity can be used to understand regulation of transcription factor activity. To generalize the intended target to other relatable targets, this assay endpoint is annotated to the dna binding intended target family, where the subfamily is basic leucine zipper.
A total of 1060 chemcials from the ToxCast library were tested in eight-point concentration-response experiments. Cell culture and cytotoxicity assays were conducted at Thermo Fisher Scientific's Custom Services facility (Madison, WI). A single lot of human HepaRG cells (Thermo Fisher Scientific, Frederick, MD) was used for the cell culture experiments. 96-well format collagen type I coated plates of human HepaRG cells were prepared using established methods. Briefly, cryopreserved HepaRG cells were thawed, plated at a density of approximately 100,000 cells/well in HepaRG Thaw, Plate, and General Purpose media (HPRG770, Thermo Fisher Scientific), and incubated for 48 hours. 0.5% DMSO was selected as vehicle control to balance the requisite need of DMSO in HepaRG cultures to maintain differentiation (for example, baseline metabolism, proportions of hepatocytes vs. cholangiocytes), while enabling further hepatic receptor pathway activation (for example, PXR and CAR) in response to chemical exposure. 48 hours after plating, the culture medium was replaced with HepaRG Serum-Free Incudtion Media. Cells were exposed to each test chemical in duplicate and maintained in CO2 incubators for another 48 hours. Chemical plates were thawed to room temperature and 200x concentrations of treatment groups were prepared. 8-point conentration-reponse curves were made with the highest exposure at 100 uM, followed by half-log dilutions, all in 0.5% DMSO. Each test plate contained variouse controls, induction positive controls (1mM phenobarbital), cytotoxicity positive controls ([…] aflatoxin B1), vehicle controls (0.5% DMSO), and total lysis controls (0.5% DMSO). Cell morphology images were taken using an Essen IncuCyte FLR automated microscope, with six 96-well plates imaged in about 24 minutes. Images were captured and exported and JPEG files. Spent culture media was transfered to black-well plates for the LDH assay, and remaining media was sorted at -80 C for later use. Cells were treated with RLT buffer and frozen until shipped for gene expression analysis. Total RNA was isolated from the cell suspension in 75 uL of Buffer RLT (Qiagen, Germantown, MD 20874) by Quintiles/Expression Analysis (Durham, NC) using a custom isolation procedure. Total RNA from each plate well was transferred to a preamplification plate. Fluidigm's 96.96 Dynamic ArrayTM (Fluidigm, Amsterdam, the Netherlands) technology was used for gene expression analyses by quantitative reverse transcription polymerase chain reaction (qRT-PCR, performed by Quintiles/Expression Analysis, Durham, NC)89. Standard TaqManTM Assays (Applied Biosystems/ThermoFisher Scientific, Foster City, CA) were used to assess the expression of 93 genes selected based on their selectivity and sensitivity to important hepatic receptors known to be modulated by environmental chemicals; importance in human hepatocyte functionality; and hepatotoxicity. […]

| Structure (SMILES) | outcome | AC50 |
| --- | --- | --- |
| Cc1cc2c3c(c1)C(c1ccccc1)=N[C@@H](NC(=O)c1ccncc1)C(=O)N3CC2 | inactive |  |
| O=C(N[C@H]1CN2CCC1CC2)c1cc2ccoc2cn1 | inactive |  |
| c1cc2ccc3cccc4ccc(c1)c2c34 | inactive |  |
| Cc1cc(O)ccc1Cl | inactive |  |
| Oc1ccc(C(c2ccc(O)cc2)(C(F)(F)F)C(F)(F)F)cc1 |  | 77.7 µM (active) |
| CCCCCCCCCc1ccc(O)cc1 | inactive |  |
| CCCCCCCCCC[N+](C)(C)CCCCCCCCCC | inactive |  |
| CC#Cc1cc(C)nc(Nc2ccccc2)n1 | inactive |  |
| Cc1ccccc1[N+](=O)[O-] | inactive |  |
| Cc1cccc(C)c1N | inactive |  |
| ClC(Cl)=C(c1ccc(Cl)cc1)c1ccc(Cl)cc1 | inactive |  |
| Cc1ccccc1CO[C@@H]1C[C@@]2(C(C)C)CC[C@]1(C)O2 | inactive |  |
| CCSC(=O)N(CC)C1CCCCC1 | inactive |  |
| Clc1ccc(Cl)cc1 | inactive |  |
| CC(C)(c1ccccc1)c1ccc(O)cc1 | inactive |  |
| O=C(O)C(F)(F)C(F)(F)C(F)(F)C(F)(F)C(F)(F)C(F)(F)C(F)(F)C(F)(F)C(F)(F)F | inactive |  |
| O=S(=O)(O)C(F)(F)C(F)(F)C(F)(F)C(F)(F)C(F)(F)C(F)(F)F | inactive |  |
| COc1ccc(O)c(C(C)(C)C)c1 | inactive |  |
| COS(=O)(=O)OC | inactive |  |
| Oc1c(Cl)c(Cl)c(Cl)c(Cl)c1Cl |  | 6.22 µM (active) |

| Structure (SMILES) | outcome | AC50 |
| --- | --- | --- |
| C=CC(=O)NCNC(=O)C=C | inactive |  |
| Oc1ccc(Cl)cc1Cl | inactive |  |
| Cc1cccc([N+](=O)[O-])c1 | inactive |  |
| CC(C)(O)C(=O)Nc1ccc([N+](=O)[O-])c(C(F)(F)F)c1 |  | 0.0212 µM (active) |
| O=C(NC(=O)c1cc(F)c(F)cc1Cl)Nc1cc(F)ccc1N1CCC(C(=O)O)CC1 | inactive |  |
| O=S(=O)(O)C(F)(F)C(F)(F)C(F)(F)C(F)(F)F | inactive |  |
| Nn1cnnc1 | inactive |  |
| O=C(O)C(F)(F)C(F)(F)C(F)(F)C(F)(F)C(F)(F)F | inactive |  |
| CCCCCCCCOC(=O)c1ccccc1C(=O)OCCCCCCCC | inactive |  |
| C[C@]12CCC(=O)C=C1CC[C@@H]1[C@@H]2CC[C@@]2(C)[C@H]1CC[C@]2(C)O | inactive |  |
| O=C(O)C(F)(F)C(F)(F)C(F)(F)C(F)(F)C(F)(F)C(F)(F)C(F)(F)C(F)(F)F | inactive |  |
| CCC(C)c1cc([N+](=O)[O-])cc([N+](=O)[O-])c1O (stereo not given) | inactive |  |
| CCCN(CCC)N=O | inactive |  |
| c1ccc(-c2ccccc2)cc1 | inactive |  |
| C1CC2OC2CC1C1CO1 (stereo not given) | inactive |  |
| CC(c1ccc(O)cc1)(c1ccc(O)cc1)c1ccc(O)cc1 | inactive |  |
| CCOP(=S)(OCC)SCSC(C)(C)C | inactive |  |
| CCOCCOC(C)=O | inactive |  |
| CN(C)CCO | inactive |  |
| O=C(NC(=O)c1c(F)cccc1F)Nc1cc(Cl)c(OC(F)(F)C(F)F)c(Cl)c1 | inactive |  |
